# Apoferritin bind = candidate novel general anesthetic via apoferritin binding; apoferritin/1-aminoanthracene competitive binding, fluorescence; Potency, µM (doses to about 77.5 µM), actives largely listed as inhibitors; 0.074% of 350,000 active; P02791; further: nearly all actives have a fitted effect of over 20% in size
# Target sequence (P02791 2-175 limits assumed): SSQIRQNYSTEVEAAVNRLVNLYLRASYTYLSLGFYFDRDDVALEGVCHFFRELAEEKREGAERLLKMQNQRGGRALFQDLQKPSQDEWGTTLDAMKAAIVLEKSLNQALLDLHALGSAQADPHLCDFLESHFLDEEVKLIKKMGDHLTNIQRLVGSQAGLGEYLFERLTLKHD
#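 10 uM apoferritin + 50% sat. 1-AMA, PBS; cpd 10 min RT; Ex380/Em535 endpoint; normalized to free probe vs complex; 4-param Hill fit; propofol titration as pos. ctrl.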
# TR SRC2 fluor cs = alters Texas Red total fluorescence, flagging assay interference; TRb/SRC2 Texas Red total fluorescence interference; Potency, µM (titrated, usually from 106 µM); 0.29% of 280,000 active; active means well fitted curve in either direction with a large enough effect; inconclusive means small, poorly fitted or top-dose-only effect
#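 Human TRβ ligand-binding domain (0.6 uM) and Texas Red SRC2 peptide (20 nM) in Tris buffer with 1 uM T3 and 5% DMSO were incubated with pinned compound for 5 hr at ambient temperature. Total fluorescence was computed as S + 2P (555/632 nm).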
# RGS12 GoLoco inh = RGS12 GoLoco-Gai1 interaction inhibition; P63096; Gai1:RGS12 GoLoco peptide FP, rhodamine, 10 min; Potency, µM (top dose mostly 61.6 µM), actives largely listed as inhibitors; 0.44% of 230,000 active; active means well fitted inhibition curve with a large enough effect, not every such curve was filed as active; inactive means no such curve, though single readings can be large or run the other way; further: nearly all actives have a fitted effect of over 30% in size
# ERG-DNA inh = inhibitors of human ERG Ets domain-DNA interaction. fluorescence polarization, His-ERG Ets domain / labelled DNA. AID 624246. 0.028% of 370,000 active. Potency, µM (doses to about 76.9 µM), hits mostly inhibitors; active means well fitted inhibition curve with a large enough effect in the polarisation, with a control signal flat; inconclusive means small, poorly fitted or top-dose-only effect, or effect the other way, or a change in a side signal; inactive means no such curve, though single readings can be large or run the other way; the % refers to the polarisation;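 further: polarization taken with two DNA probes labelled with fluorescein and Texas red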
# Target sequence (P11308 whole entry, looked up, the tested form may be a part): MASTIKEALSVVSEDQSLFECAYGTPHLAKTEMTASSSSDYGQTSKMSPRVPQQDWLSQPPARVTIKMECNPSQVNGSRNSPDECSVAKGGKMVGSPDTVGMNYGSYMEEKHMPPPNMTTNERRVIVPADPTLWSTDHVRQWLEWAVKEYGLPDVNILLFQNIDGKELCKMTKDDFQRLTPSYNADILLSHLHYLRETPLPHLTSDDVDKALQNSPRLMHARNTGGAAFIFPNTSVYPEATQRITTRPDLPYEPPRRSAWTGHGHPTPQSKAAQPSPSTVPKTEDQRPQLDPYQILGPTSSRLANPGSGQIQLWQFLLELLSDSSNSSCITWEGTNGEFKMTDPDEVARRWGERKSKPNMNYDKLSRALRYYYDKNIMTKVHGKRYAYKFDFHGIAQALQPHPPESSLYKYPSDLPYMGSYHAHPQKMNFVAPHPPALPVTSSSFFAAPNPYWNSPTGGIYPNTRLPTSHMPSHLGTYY
#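 His-tagged ERG Ets domain (1 uM in the protein solution; 300mM KCl, 50mM Tris-HCl, 1mM EDTA, 1mM DTT, pH 7.5) received compound, then a probe mix of 5 nM fluorescein-DNA and 100nM Texas-615-DNA. Fluorescence polarization was read for both dyes.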
# TRb-SRC2 inh = inhibitors of human thyroid hormone receptor beta-SRC2 interaction. 0.065% of 280,000 active. TRbeta-SRC2 peptide binding, fluorescence polarization; receptor liganded with 1 µM T3. AID 1469. Potency, µM (titrated, usually from 106 µM), hits mostly inhibitors; further: nearly all actives have a fitted effect of over 50% in size
#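 Binding of a 20-amino-acid Texas Red SRC2 peptide (20 nM) to TRb ligand-binding domain (0.6 uM) with agonist T3 at 1 uM was followed by fluorescence polarization after a 5 hr room-temperature incubation.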
# A number is an active result; . = inactive; ? = inconclusive; / = no result given; ! = a repeat was not active; [ ] = remark or other dose. A selection: hits, their analogues and other compounds. The true share with any hit is near 0.44%. Unless noted, the call rests on the fitted dose curve; in most records, active means well fitted curve in the direction sought with a large enough effect; inconclusive means small, poorly fitted or top-dose-only effect, or another doubt; inactive means no such curve, though single readings can be large; an effect the other way counts as inactive or inconclusive.
SMILES,Apoferritin bind,TR SRC2 fluor cs,RGS12 GoLoco inh,ERG-DNA inh,TRb-SRC2 inh
CC/C(=C/c1sc2ccc(C)cc2[n+]1CCCS(=O)(=O)[O-])SC,.,44.7µM[fluorescent],.,?,?
CC(Nc1cc(N2CCCC2)ccc1[N+](=O)[O-])c1ccccc1 (centres undefined),.,.,.,.,.
CCOc1ccccc1NC(=O)COC(=O)Cc1ccc(-c2ccccc2)cc1,.,32µM[quencher],.,.,?
C=CCOc1c(Cl)cc(CNc2ccc(N(C)C)cc2)cc1OC,?,.,22µM,.,.
O=C(Nc1cccc(C(F)(F)F)c1)c1ccc2nc(-c3ccco3)c(-c3ccco3)nc2c1,?,8.9µM[quencher],.,.,?
OCCOCCOCCOCCO,/,.,/,/,.
CCOC(=O)N1CCc2c(sc3ncn(Cc4ccc(F)cc4)c(=O)c23)C1,.,.,.,.,.
O=C(OCC1CCC2OC2C1)C1CCC2OC2C1 (centres undefined),/,.,/,/,.
CCOc1ccc(-c2cn3c(n2)sc2cc(C(=O)NCCC4=CCCCC4)ccc23)cc1,.,2µM[quencher],/,.,.
COc1c(Cl)cc(Cl)cc1CNCCSc1nnnn1C,.,.,/,.,.
COc1cccc(C(=O)NCCC2=CCCCC2)c1,28µM,.,.,.,.
NS(=O)(=O)c1cccnc1Nc1ccc(Cl)c(Cl)c1,8.91µM,.,.,.,.
CCn1c(/C=C/N(C(C)=O)c2ccccc2)[n+](CC)c2ccc(Cl)cc21,.,.,1.78µM,.,.
CCOC(=O)c1c(CSc2ccccc2)n(C)c2cc(Br)c(O)c(CN(C)C)c12,.,.,22µM,.,.
NNC(=O)CNC(=O)C12CC3CC(CC(C3)C1)C2,7.94µM,.,.,.,.
O=C(O)c1ccc(N2C(=O)/C(=C/C=C/c3ccccc3)SC2=S)cc1,.,.,.,.,.
COC(=O)/C=C/c1cc(O)ccc1O,.,.,2.8µM,/,.
CC(C)C[C@H](NC(=O)[C@H](Cc1ccccc1)NC(=O)[C@H](Cc1ccccc1)NC(=O)[C@@H](N)CO)C(=O)N[C@@H](CCCN=C(N)N)C(=O)N[C@@H](CC(N)=O)C(=O)O,.,.,/,/,.
Cc1cc(O)c(C=Nc2cccc(Cl)c2)c(=O)o1,.,45µM[fluorescent],.,.,?
CC(C)(C)C1CCC(OC(=O)C[N+]2(C)CCCC2)CC1 (centres undefined),.,.,7.1µM,.,.
CCCCN(CCCC)CCCCCCN(CCCC)CCCC,/,.,/,/,.
CCOC(=O)c1c(C)oc2nc(C)nc(NCCCN3CCN(c4cccc(C)c4)C(C)C3)c12 (centres undefined),.,44.7µM[quencher],/,.,.
C[Si](Cl)(Cl)[Si](C)(Cl)Cl,/,.,/,/,.
CCCCOC(=O)[C@@H](C)Oc1ccc(Oc2ccc(C(F)(F)F)cn2)cc1,/,.,/,/,.
O=C(/C=C/c1ccc(O)c(O)c1)O[C@H](Cc1ccc(O)c(O)c1)C(=O)O,.,25.1µM[quencher],15.8µM,/,?
SMILES,Apoferritin bind,TR SRC2 fluor cs,RGS12 GoLoco inh,ERG-DNA inh,TRb-SRC2 inh
COc1cccc(OC)c1C1=Nn2c(nnc2-c2ccccc2C)SC1,.,.,/,/,.
CC[C@H](C)[C@H](NC(=O)[C@H](CC(C)C)NC(=O)[C@H](CO)NC(=O)[C@H](CCC(=O)O)NC(=O)[C@H](CC(C)C)NC(=O)[C@H](Cc1ccc(O)cc1)NC(=O)[C@H](CCCCN)NC(=O)[C@H](CCCCN)NC(=O)[C@H](C)NC(=O)[C@H](CO)NC(=O)[C@H](CC(C)C)NC(=O)[C@H](CCC(N)=O)NC(=O)CNC(=O)[C@H](CC(C)C)NC(=O)[C@H](CC(C)C)NC(=O)[C@H](CCCNC(=N)N)NC(=O)[C@H](CO)NC(=O)[C@H](Cc1ccccc1)NC(=O)[C@H](CC(=O)O)NC(=O)[C@H](CO)NC(=O)[C@@H](NC(=O)[C@H](Cc1ccccc1)NC(=O)[C@@H](NC(=O)CNC(=O)[C@H](CC(=O)O)NC(=O)[C@H](C)NC(=O)[C@@H](N)Cc1cnc[nH]1)C(C)C)[C@@H](C)O)C(N)=O,.,.,/,/,.
O=C(O)c1ccc2nc(-c3ccco3)c(-c3ccco3)nc2c1,.,?,.,.,.
CCCC(C)NS(=O)(=O)c1ccccc1 (centres undefined),?,.,.,/,.
CSc1nc(=S)cc(C)[nH]1,.,.,5.62µM,.,.
CCN(CC)c1ccc(NC(=O)CCCCCN2C(=O)c3ccccc3C2=O)cc1,?,.,22.4µM,.,.
C=C[C@@H]1CN2CCC1C[C@@H]2C(O)c1ccnc2ccc(OC)cc12 (some centres undefined),.,/,.,/,.
COc1ccc(/C=C2\CCCc3c2nc2ccccc2c3C(=O)O)cc1OC,.,.,25µM,/,.
CS(=O)(=O)c1ccc(Cl)cc1,/,.,/,/,.
COC(=O)C(C)Oc1ccc(Oc2ncc(C(F)(F)F)cc2Cl)cc1 (centres undefined),/,.,/,/,.
O=C(CSCCO)Nc1ccc(C2CCCCC2)cc1,7.1µM,.,.,.,.
CCC(=O)N1CCc2cc(Br)cc(S(=O)(=O)N3CCCC(C(=O)NCc4cccc(OC)c4)C3)c21 (centres undefined),.,0.0079µM[quencher],/,.,.
CCOC(=O)Cc1cc(=O)n2[nH]c(-c3ccccc3)c(-c3ccccc3)c2n1,.,.,.,.,.
Cc1nc2cc(-c3ccsc3-n3c(C)ccc3C)[nH]n2c(=O)c1Cl,.,45µM[quencher],.,.,.
CCCC1=NN2C(=N)/C(=C\c3ccc(SCc4ccco4)o3)C(=O)N=C2S1,?,50µM[fluorescent],.,?,?
Cn1nnnc1SCCCNCc1cccc(OCc2ccc(F)cc2)c1,?,0.89µM[quencher],/,.,.
CCOC(=O)C1CCN(C(=O)c2ccc3c(c2)sc2nc(-c4ccc(OC)cc4)cn23)CC1,.,316µM[quencher],/,.,.
CCOc1cc(/C=C2\C(=O)N(c3nc(-c4ccc(Br)cc4)cs3)N=C2c2ccccc2)ccc1O,?,28µM[quencher],.,.,.
COc1ccc(C2=NC(c3ccc(Cl)cc3)C(c3ccc(Cl)cc3)N2C(=O)N2CCNC(=O)C2)c(OC(C)C)c1 (centres undefined),.,.,/,/,.
Cc1cccc(N2C(=O)c3cccc4c(N)ccc(c34)C2=O)c1,.,/,/,?,/
C[N+](C)(CCOc1ccccc1)Cc1ccccc1,/,/,/,.,/
CN(N=O)C(=O)N[C@H]1C(O)C(O)C(CO)O[C@@H]1O (some centres undefined),.,.,20µM,/,.
CCc1cccc2c(C(=O)CSc3nncn3-c3ccc(OC)cc3)c[nH]c12,.,.,.,.,.
O=C(O)CCCNc1cc(N2CCN(C(=O)c3ccco3)CC2)c2noc3c2c1C(=O)c1ccccc1-3,.,/,/,.,/
COCc1ccc(CN2CCCC(C(=O)Nc3ccccc3-c3ccc(OC)cc3)C2)o1 (centres undefined),.,/,/,.,/
SMILES,Apoferritin bind,TR SRC2 fluor cs,RGS12 GoLoco inh,ERG-DNA inh,TRb-SRC2 inh
Oc1ccc(Nc2ccccc2)cc1,/,.,/,/,.
Oc1ccccc1/C=N/n1c(COc2ccccc2)n[nH]c1=S,.,/,/,28.2µM,/
N#C/C(=C\C1=C(N2CCOCC2)C(=C\c2ccc(Cl)cc2)/CC1)C(=O)Nc1ccccc1F,.,50µM[fluorescent],.,.,40µM
O=C(Nc1ccc2nc(-c3ccco3)c(-c3ccco3)nc2c1)NC1CC1,.,35µM[quencher],.,.,.
CC(=O)Nc1ccc(NC(=O)C(c2ccccc2)N2Cc3ccccc3C2=O)cc1 (centres undefined),.,100µM[quencher],/,.,.
CCCCc1cc2c(cn1)C(=O)C(C)(OC(C)=O)C(=O)C2 (centres undefined),/,.[11.2 µM],.[14.2 µM],/,.[11.2 µM]
COc1cc(/C=N/NC(=O)c2cc(-c3ccco3)nc3ccccc23)cc(OC)c1O,.,.,.,.,.
COc1ccc(C2/C=C\CN(CC(C)C)C(Cc3ccccc3)C(=O)N2Cc2ccc(F)cc2)cc1 (centres undefined),.,.,/,/,.

# Compound activity (PubChem)
